The list is not random: actives were taken first. Their share in the collection is about 18%.
TDP1 cell noCPT: qHTS for Inhibitors of human tyrosyl-DNA phosphodiesterase 1 (TDP1): qHTS in cells in absence of CPT. DT40 Tdp1-/- hTDP1 cells, no CPT, ATP luminescence, 48 h. Potency, µM (top dose mostly 46.2 µM), usual class: inhibitors. actives 15% (n = 420,000); also: nearly all actives have a fitted effect of over 55% in size
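A cellular qHTS used chicken DT40 cells lacking endogenous Tdp1 but carrying stably transfected human TDP1. Compounds were applied without camptothecin, and cell growth kinetics were judged by ATP-dependent luminescence after ≥48 hr.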
TDP1 cell CPT: DT40-hTDP1 cell growth loss with CPT; actives 12% (n = 420,000); Potency, µM (titrated, usually from 46.2 µM), usual class: inhibitors; chicken DT40 Tdp1-/-;hTDP1 cells + 20 nM CPT, ATP luminescence, 48 h; also: nearly all actives have a fitted effect of over 55% in size
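Chicken DT40 Tdp1-/- cells complemented with human TDP1, 400 cells/well, exposed to compounds plus 20 nM camptothecin for at least 48 h at 37 C; viability read as ATP content by CellTiter-Glo luminescence.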
IL-1B inflam inh: blocks inflammasome-driven IL-1 beta release | THP-1 LPS/ATP IL-1B secretion, AlphaLISA, 16 h; active compounds read low | actives 4.7% (n = 360,000) | AID 743279 | activity change, % at 57.5 µM; in the data active = activity change below about -50%; inconclusive = mostly about -30% to -49%
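Secreted IL-1B measured by AlphaLISA bead assay after 16 h compound exposure of THP-1 cells; compounds (final up to 57.5 uM) added 1 h before LPS (250 ng/mL) and ATP (1.25 mM) stimulation; lower signal means less secretion.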
TGFb inhibitor: blocks TGF-b signaling. HepG2 CAGA-GFP TGF-b/SMAD3 reporter, GFP fluorescence, 18 h; TGF-beta stimulated, 500 pg/mL final. Potency, µM (titrated, usually from 46.1 µM), actives largely listed as inhibitors. actives 1.2% (n = 410,000). AID 588855; also: nearly all actives have a fitted effect of over 65% in size
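TGF-beta reporter screen: HEPG2 CAGA-GFP, 1% FBS, 500 pg/mL TGF-beta final, 18 h; per-cell GFP summed per well; curves fitted and categorized by class.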
HepG2 viability: kills HepG2 cells in TGF-b inhibitor counter-screen; HepG2 CAGA-GFP viability, ATP luminescence, 18 h; Potency, µM (highest dose often 46.1 µM), most hits filed as cytotoxic; actives 0.76% (n = 410,000); AID 588856
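CellTiter-Glo luminescence gave cytotoxicity after 18 hours at 37 degrees C. The cells were HepG2 CAGA-GFP in 1% FBS DMEM, stimulated with 500 pg/mL TGF-beta after compound addition. %Activity was normalised to no-cell wells (complete cell-killing) and DMSO (no toxicity), and curves were fitted and classified.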
TDP1 block: TDP1 (human) enzyme inhibition; Q9NUW8; recombinant TDP1, AlphaScreen DNA substrate cleavage; Potency, µM (highest dose often 130 µM), actives largely listed as inhibitors; actives 0.28% (n = 350,000); also: nearly all actives have a fitted effect of over 40% in size
Target sequence (Q9NUW8 whole entry, looked up): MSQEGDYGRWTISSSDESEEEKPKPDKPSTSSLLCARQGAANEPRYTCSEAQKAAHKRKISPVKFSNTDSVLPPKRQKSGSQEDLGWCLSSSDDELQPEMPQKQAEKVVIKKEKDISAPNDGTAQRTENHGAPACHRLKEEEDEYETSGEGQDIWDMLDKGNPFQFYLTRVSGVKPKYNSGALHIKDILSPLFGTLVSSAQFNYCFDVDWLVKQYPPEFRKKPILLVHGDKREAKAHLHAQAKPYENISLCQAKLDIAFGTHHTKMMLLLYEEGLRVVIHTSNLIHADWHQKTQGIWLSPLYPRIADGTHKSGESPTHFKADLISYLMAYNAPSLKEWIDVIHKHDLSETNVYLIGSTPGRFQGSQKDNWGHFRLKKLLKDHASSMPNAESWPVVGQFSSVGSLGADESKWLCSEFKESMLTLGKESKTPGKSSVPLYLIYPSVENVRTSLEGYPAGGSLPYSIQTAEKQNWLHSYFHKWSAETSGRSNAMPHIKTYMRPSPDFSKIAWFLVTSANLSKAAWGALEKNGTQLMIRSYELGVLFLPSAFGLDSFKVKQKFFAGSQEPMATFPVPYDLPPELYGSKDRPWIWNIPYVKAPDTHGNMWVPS
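Steps: enzyme plus compound, 15 min RT; add biotin/phosphotyrosine-FITC oligonucleotide (15 nM final), react 5 min; add donor/acceptor beads (10 ug/ml final), 10 min; read AlphaScreen. Tdp1 at 1 nM final.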
Hits are given with their value; - = inactive; ? = inconclusive; . = no result shown; [ ] = dose if it differs, or a comment. Unless noted, calls follow the shape of the dose curve; as a rule, active = well fitted curve in the direction sought with a large enough effect; inconclusive = small, poorly fitted or top-dose-only effect, or another doubt; inactive = no such curve, though single readings can be large; an effect the other way counts as inactive or inconclusive.

SMILES	TDP1 cell noCPT	TDP1 cell CPT	IL-1B inflam inh	TGFb inhibitor	HepG2 viability	TDP1 block
CCCC(=O)Nc1ccc(-c2csc(N/N=C\c3ccncc3)n2)cc1	8.2µM	10µM	?	-	-	-
CN(C)c1ccc2cc(S(=O)(=O)O)cc(O)c2c1	-	?	-	-	-	.
CCOC(=O)c1c(NC(=O)c2ccccc2Br)sc2c1CCc1ccccc1-2	18µM	?	-	-	-	.
Fc1ccc(CN2CC[C@H]3C=CCc4cccc(c43)C2)cc1	?	?	-	?	-	-
COc1ccc(/C=C/C(=O)Nc2ccc(C)c(S(=O)(=O)N3CCOCC3)c2)cc1	18µM	?	-	-	-	-
COc1ccc(CCN(Cc2ccc(C(C)C)cc2)S(=O)(=O)c2ccc(S(=O)(=O)N(C)C)cc2)cc1OC	?	?	-	-	-	-
CC(C)(C)c1cc(C(=O)NNc2cccc(Cl)c2)n(Cc2ccccc2)n1	?	?	-67.7	?	-	-
Cc1ccc(Sc2c(CO)c(-c3ccccc3)nn2C)cc1	0.73µM	1.2µM	-	-	-	-
COc1ccc(-c2nc(CSCC(=O)NC3CCCc4ccccc43)c(C)o2)cc1OC (stereo not given)	21µM	?	-	-	-	-
O=S(=O)(c1ccccc1)c1nc(-c2ccc(F)cc2)oc1N1CCCCCC1	15µM	18µM	.	?	-	-
Cc1cc(N2C(=O)C(O)=C(C(=O)c3ccc(C)o3)C2c2cccc(Oc3ccccc3)c2)no1 (stereo not given)	23.1µM	?	-	-	-	-
O=C(Nc1ccc2c(c1)OCCO2)c1cccc2nc3ccccc3nc12	14.6µM	23.1µM	?	-	-	-
CC(C)Oc1cccc(NC(=O)C2(C)CCCN2C(=O)C(C)C)c1 (stereo not given)	-	?	-	-	-	.
COc1ccccc1CN1CCOc2ccc(CN3CCCCC3CO)cc2C1 (stereo not given)	-	-[9.04 µM]	.	.	.	.
CO[C@H]1COC(=O)C/C=C\[C@H](C)[C@@H](OC)COC(=O)[C@H](Cc2ccccc2)NC(=O)C/C=C\[C@@H]1C	.	.	.	.	.	-[21 µM]
CCC(C)n1c(=N)c(S(=O)(=O)c2ccccc2)cc2c(=O)n3ccccc3nc21 (stereo not given)	.	.	.	-	-	.
Cc1occc1-c1nnc(SCC(=O)Nc2ccccc2-c2ccccc2)n1C	16µM	?	-	-	-	-
COc1cc(C(=O)Nc2ccc(-c3nc4cc(C)c(C)cc4o3)cc2)cc(OC)c1OC	?	?	.	-	-	-[12.3 µM]
Cc1ccc(F)c(S(=O)(=O)NC(=O)C2(C)CCN2C(=O)CC2CCCCC2)c1 (stereo not given)	-	-	-	-	-	.
COc1ccc(-c2ccccc2)cc1NC(=O)[C@@H]1O[C@H](CO)[C@@H](O)[C@H]1O	-	-	-	-	-	.
Cc1oc(-c2ccccc2F)nc1CN1CCC(C(=O)NC2CCCc3ccccc32)CC1 (stereo not given)	?	14.6µM	-	-	-	-
CCCCC(=O)NC(c1ccco1)c1cc(Cl)c2cccnc2c1O (stereo not given)	16µM	?	-	?	-	-
Cc1ccc(/C=c2/sc3nnc(-c4ccccc4Cl)n3c2=O)o1	12µM	?	-	-	-	-
CC(OC(=O)c1cccc(-n2cnnn2)c1)C(=O)Nc1ccc(N(C)C)cc1 (stereo not given)	-	-	-	-	-	-
COc1ccccc1N(CC(=O)NC1CCCC1)C(=O)c1oc(C(C)(C)C)cc1C	15µM	23µM	-91	?	-	-
SMILES	TDP1 cell noCPT	TDP1 cell CPT	IL-1B inflam inh	TGFb inhibitor	HepG2 viability	TDP1 block
CC(O)(c1cccc(F)c1)c1nc(-c2ccc(S(C)(=O)=O)cc2)cs1 (stereo not given)	13µM	16µM	-	?	-	.
O=S(=O)(CCc1ccccc1)CS(=O)(=O)CCc1ccccc1	-	-	-	-	-	.
O=C1NC(c2ccccc2Cl)Nc2ccccc21 (stereo not given)	18.4µM	?	-	-	-	-
COc1cc(C)c2c(=O)cc(-c3ccccc3)oc2c1	?	?	.	.	.	-
COc1cc(CN2CCN(CCCc3ccccc3)C(CCO)C2)cc(OC)c1O (stereo not given)	6.5µM	6.5µM	-	-	-	.
COc1cc(C(=O)NC(=S)Nc2ccccc2N2CCCC2)cc(OC)c1OC	21µM	?	-	-	-	-
COc1cccc(C2C(C(=O)Nc3ccccc3OC)=C(C)Nc3nc(-c4ccco4)nn32)c1 (stereo not given)	18µM	?	.	-	-	.
C=CCn1c2ccccc2c2nnc(SCC(=O)O)nc21	-	-	-	-	-	.
Cc1ccc(NC(=O)Cc2cn(C)c3ccccc23)cc1F	-	-	-	-	-	-
Cc1ccc(CN2CCC2(C)C(=O)NC2CCc3ccccc32)cc1 (stereo not given)	23µM	?	-	-	-	.
Cc1noc(C)c1C(=O)OCC(=O)c1c(N)n(CC(C)C)c(=O)n(C)c1=O	?	18µM	-	?	-	-
CCOC(=O)c1cc(-c2ccc([N+](=O)[O-])cc2)nc2c1c(=O)[nH]c(=O)n2Cc1ccccc1	5.8µM	7.31µM	-	-	-	.
CCCCNC(=S)N=Nc1c(O)[nH]c2ccccc12	10.3µM	?	-	-	-	-
CC1(C)Cc2c(c(N3CCCC3)nc3sc4c(N5CCNCC5)ncnc4c23)CO1	?	?	?	-	-	-
CCc1ccc2oc(-c3cc(NC(=O)COc4ccc(C)cc4)ccc3O)nc2c1	?	?	.	-	-	.
CCc1ccc(NC(=O)CCn2nc(C)c(S(=O)(=O)N3CCCCC3)c2C)cc1	18µM	23µM	-	?	-	-
COC(=O)c1scc(-c2ccc(C)cc2)c1S(=O)(=O)Nc1cc(OC)c(OC)c(OC)c1	?	21µM	.	-	-	-
COc1ccc(CNc2oc(COc3ccc(Cl)cc3)nc2C#N)cc1	?	?	-	?	-	-
CNC[C@@H]1OCc2ccccc2-c2c(n(C)c3ccccc23)C(=O)N([C@H](C)CO)C[C@@H]1C	18.4µM	?	-	?	-	.

Assay outcomes (PubChem BioAssay)
